“And” between values parts separate entries of the source, which are not always exact repeats. Equal values may be shown once. Among all 5,500 compounds or so, about 2,000 (36%) were called active. Inconclusive results (about 18%) are left out. Cut-off read from the data, not from the text of the source: active = normalized growth mostly below about 0.91 (no sharp cut-off); inconclusive = no clear call, values can overlap the other calls; inactive = mostly above about 0.92. Some of the results follow.
Assay: chemical genetic growth profiling, strain panel (AID 1159580);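 note: tested at 20 µM; growth read once vehicle control cultures reached saturation at 30 °C; 1 = growth at the plate median or of vehicle wells; lower values mean less growth of the strain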
Settings: growth OD

Measured: normalized growth

CCOC(=O)C(C)(C)Oc1ccc(Cl)cc1
inactive: S. cerevisiae deletion strains, locus YJR075W, strain HOC1, stronger effect = lower value 1.01 and 0.998 | S. cerevisiae deletion strains, locus YKL009W, strain mrt4, stronger effect = lower value 1.02 | S. cerevisiae deletion strains, locus YKL068W, stronger effect = lower value 1 | S. cerevisiae deletion strains, locus YKL085W, strain MDH1 (second series), stronger effect = lower value 1.01 | S. cerevisiae deletion strains, locus YKL085W, strain MDH1, stronger effect = lower value 1.01 | S. cerevisiae deletion strains, locus YKL160W, strain elf1, stronger effect = lower value 0.98 | S. cerevisiae deletion strains, locus YKL190W, strain CNB1, stronger effect = lower value 1.01 | S. cerevisiae deletion strains, locus YKR001C, strain vps1, stronger effect = lower value 0.975 | S. cerevisiae deletion strains, locus YKR026C, strain gcn3, stronger effect = lower value 0.974 | S. cerevisiae deletion strains, locus YKR091W, strain srl3, stronger effect = lower value 0.978 | S. cerevisiae deletion strains, locus YLL001W, strain dnm1, stronger effect = lower value 0.987 | S. cerevisiae deletion strains, locus YLL026W, stronger effect = lower value 0.97 | S. cerevisiae deletion strains, locus YLL041C, strain sdh2, stronger effect = lower value 0.983 | S. cerevisiae deletion strains, locus YLR027C, strain aat2, stronger effect = lower value 0.994 | S. cerevisiae deletion strains, locus YLR039C, strain RIC1, stronger effect = lower value 0.986 | S. cerevisiae deletion strains, locus YLR058C, strain SHM2, stronger effect = lower value 1.01 | S. cerevisiae deletion strains, locus YLR102C, strain apc9, stronger effect = lower value 0.996 | S. cerevisiae deletion strains, locus YLR113W, strain HOG1, stronger effect = lower value 0.943 | S. cerevisiae deletion strains, locus YLR221C, strain rsa3, stronger effect = lower value 0.985 | S. cerevisiae deletion strains, locus YLR258W, strain gsy2, stronger effect = lower value 0.986 | S. cerevisiae deletion strains, locus YLR262C, strain YPT6 (second series), stronger effect = lower value 0.965 | S. cerevisiae deletion strains, locus YLR262C, strain YPT6, stronger effect = lower value 0.985 | S. cerevisiae deletion strains, locus YLR268W, strain sec22, stronger effect = lower value 1 | S. cerevisiae deletion strains, locus YLR320W, strain mms22, stronger effect = lower value 0.944 | S. cerevisiae deletion strains, locus YLR330W, strain CHS5, stronger effect = lower value 1 | S. cerevisiae deletion strains, locus YLR342W, strain FKS1 (second series), stronger effect = lower value 0.988 | S. cerevisiae deletion strains, locus YLR342W, strain FKS1, stronger effect = lower value 0.981 | S. cerevisiae deletion strains, locus YLR357W, strain rsc2, stronger effect = lower value 1 | S. cerevisiae deletion strains, locus YLR370C, strain arc18, stronger effect = lower value 0.983 | S. cerevisiae deletion strains, locus YLR371W, strain rom2, stronger effect = lower value 0.971 | S. cerevisiae deletion strains, locus YLR384C, strain iki3, stronger effect = lower value 0.969 | S. cerevisiae deletion strains, locus YLR418C, strain cdc73, stronger effect = lower value 0.985 | S. cerevisiae deletion strains, locus YML016C, strain PPZ1, stronger effect = lower value 1 | S. cerevisiae deletion strains, locus YML032C, strain rad52, stronger effect = lower value 0.992 | S. cerevisiae deletion strains, locus YML120C, strain ndi1, stronger effect = lower value 0.986 | S. cerevisiae deletion strains, locus YML124C, strain tub3, stronger effect = lower value 0.998 | S. cerevisiae deletion strains, locus YMR058W, strain fet3, stronger effect = lower value 0.987 | S. cerevisiae deletion strains, locus YMR078C, strain ctf18, stronger effect = lower value 0.999 | S. cerevisiae deletion strains, locus YMR125W, strain sto1, stronger effect = lower value 0.963 | S. cerevisiae deletion strains, locus YMR129W, stronger effect = lower value 0.994 | S. cerevisiae deletion strains, locus YMR205C, strain PFK2, stronger effect = lower value 0.934 | S. cerevisiae deletion strains, locus YMR223W, strain ubp8, stronger effect = lower value 0.996 | S. cerevisiae deletion strains, locus YMR231W, strain pep5, stronger effect = lower value 0.983 | S. cerevisiae deletion strains, locus YMR307W, strain GAS1, stronger effect = lower value 0.996 | S. cerevisiae deletion strains, locus YNL067W, strain RPL9B, stronger effect = lower value 1.01 | S. cerevisiae deletion strains, locus YNL071W, strain lat1, stronger effect = lower value 0.98 | S. cerevisiae deletion strains, locus YNL128W, strain TEP1, stronger effect = lower value 1.01 | S. cerevisiae deletion strains, locus YNL175C, strain NOP13, stronger effect = lower value 1.01 | S. cerevisiae deletion strains, locus YNL183C, strain NPR1, stronger effect = lower value 0.933 | S. cerevisiae deletion strains, locus YNL197C, strain WHI3, stronger effect = lower value 1.01 | S. cerevisiae deletion strains, locus YNL209W, strain ssb2, stronger effect = lower value 0.992 | S. cerevisiae deletion strains, locus YNL224C, strain SQS1, stronger effect = lower value 0.991 | S. cerevisiae deletion strains, locus YNL233W, strain BNI4, stronger effect = lower value 0.999 | S. cerevisiae deletion strains, locus YNL248C, strain rpa49, stronger effect = lower value 0.979 | S. cerevisiae deletion strains, locus YNL250W, strain rad50, stronger effect = lower value 1.02 | S. cerevisiae deletion strains, locus YNL271C, strain bni1, stronger effect = lower value 0.997 | S. cerevisiae deletion strains, locus YNL298W, strain CLA4, stronger effect = lower value 1 | S. cerevisiae deletion strains, locus YNL307C, strain MCK1, stronger effect = lower value 1 | S. cerevisiae deletion strains, locus YNL322C, strain KRE1 (second series), stronger effect = lower value 0.973 | S. cerevisiae deletion strains, locus YNL322C, strain KRE1, stronger effect = lower value 1.01 and 1 | S. cerevisiae deletion strains, locus YNR049C, strain mso1, stronger effect = lower value 0.985 | S. cerevisiae deletion strains, locus YNR052C, strain pop2, stronger effect = lower value 1 | S. cerevisiae deletion strains, locus YOL006C, strain TOP1, stronger effect = lower value 1.01 | S. cerevisiae deletion strains, locus YOL012C, strain htz1 0.891 | S. cerevisiae deletion strains, locus YOL147C, strain pex11, stronger effect = lower value 0.988 | S. cerevisiae deletion strains, locus YOR001W, strain rrp6, stronger effect = lower value 0.976 | S. cerevisiae deletion strains, locus YOR061W, strain CKA2, stronger effect = lower value 1.01 | S. cerevisiae deletion strains, locus YOR069W, strain VPS5, stronger effect = lower value 1 | S. cerevisiae deletion strains, locus YOR070C, strain gyp1, stronger effect = lower value 0.995 | S. cerevisiae deletion strains, locus YOR080W, strain dia2, stronger effect = lower value 0.97 | S. cerevisiae deletion strains, locus YOR083W, strain WHI5 (second series), stronger effect = lower value 1.03 | S. cerevisiae deletion strains, locus YOR083W, strain WHI5, stronger effect = lower value 0.982 | S. cerevisiae deletion strains, locus YOR106W, strain vam3, stronger effect = lower value 0.999 | S. cerevisiae deletion strains, locus YOR136W, strain idh2, stronger effect = lower value 1 | S. cerevisiae deletion strains, locus YOR144C, strain elg1, stronger effect = lower value 0.995 | S. cerevisiae deletion strains, locus YOR184W, strain ser1, stronger effect = lower value 0.943 | S. cerevisiae deletion strains, locus YOR231W, strain MKK1, stronger effect = lower value 0.94 | S. cerevisiae deletion strains, locus YOR265W, strain rbl2, stronger effect = lower value 0.991 | S. cerevisiae deletion strains, locus YOR270C, strain vph1, stronger effect = lower value 0.987 | S. cerevisiae deletion strains, locus YOR290C, strain snf2, stronger effect = lower value 0.976 | S. cerevisiae deletion strains, locus YOR316C, strain cot1, stronger effect = lower value 0.997 | S. cerevisiae deletion strains, locus YPL051W, strain arl3, stronger effect = lower value 0.984 | S. cerevisiae deletion strains, locus YPL055C, strain LGE1, stronger effect = lower value 0.999 | S. cerevisiae deletion strains, locus YPL078C, strain atp4, stronger effect = lower value 0.985 | S. cerevisiae deletion strains, locus YPL106C, strain sse1, stronger effect = lower value 0.951 | S. cerevisiae deletion strains, locus YPL240C, strain hsp82, stronger effect = lower value 0.988 | S. cerevisiae deletion strains, locus YPL241C, strain CIN2, stronger effect = lower value 0.997 | S. cerevisiae deletion strains, locus YPL256C, strain CLN2, stronger effect = lower value 0.923 | S. cerevisiae deletion strains, locus YPR119W, strain clb2, stronger effect = lower value 0.993 | S. cerevisiae deletion strains, locus YPR141C, strain kar3, stronger effect = lower value 0.992 | S. cerevisiae deletion strains, locus YPR163C, strain tif3, stronger effect = lower value 0.995 | S. cerevisiae deletion strains, locus YPR167C, strain met16, stronger effect = lower value 1 | S. cerevisiae deletion strains, strain wtn01, stronger effect = lower value 0.993 | S. cerevisiae strains, strain wild type, stronger effect = lower value 1

— PubChem BioAssay AID1159580 (chemical genetic matrix, 2015)
